# Assay results: PubChem BioAssay AID1159580 (chemical genetic matrix, 2015)
# Where “and” joins values, the source holds several entries; their conditions need not be identical. Identical values can stand only once. Hit rate of the full screen: of about 5,500 compounds, about 2,000 (36%) were called active. Roughly 18% stayed inconclusive and do not appear here. This is one part of the list. Values without a mark were called inactive. No stated cut-off is given here; in the data, active means normalized growth mostly below about 0.91 (no sharp cut-off); inconclusive means no clear call, values can overlap the other calls; inactive means mostly above about 0.92.
# Assay: chemical genetic growth profiling, strain panel (AID 1159580);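 further: tested at 20 µM; growth read once vehicle control cultures reached saturation at 30 °C; 1 = growth at the plate median or of vehicle wells; lower values mean less growth of the strain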
# Settings: S. cerevisiae deletion strains, growth OD
# [1] = locus YAL013W, strain DEP1, active compounds read low
# [2] = locus YAL040C, strain CLN3, active compounds read low
# [3] = locus YCL061C, strain MRC1 (second series), active compounds read low
# [4] = locus YDR363W, strain ESC2, active compounds read low
# [5] = locus YER002W, strain NOP16, active compounds read low
# [6] = locus YGR078C, strain PAC10, active compounds read low
# [7] = locus YMR307W, strain GAS1, active compounds read low
# [8] = locus YNL128W, strain TEP1, active compounds read low
# [9] = locus YNL153C, strain GIM3, active compounds read low
# [10] = locus YNL175C, strain NOP13, active compounds read low
# [11] = locus YNL197C, strain WHI3, active compounds read low
# [12] = locus YNL224C, strain SQS1, active compounds read low
# [13] = locus YNL322C, strain KRE1, active compounds read low
# [14] = locus YOR083W, strain WHI5 (second series), active compounds read low
# [15] = locus YPL055C, strain LGE1, active compounds read low
# [16] = locus YBR229C, strain ROT2, active compounds read low
# [17] = locus YDL101C, strain DUN1, active compounds read low
# [18] = locus YDR150W, strain NUM1, active compounds read low
# [19] = locus YEL061C, strain CIN8, active compounds read low
# [20] = locus YHR030C, strain SLT2, active compounds read low
# [21] = locus YJR043C, strain POL32, active compounds read low
# [22] = locus YJR075W, strain HOC1, active compounds read low
# [23] = locus YLR039C, strain RIC1, active compounds read low
# [24] = locus YLR262C, strain YPT6, active compounds read low
# [25] = locus YMR263W, strain SAP30, active compounds read low
# [26] = locus YPL241C, strain CIN2, active compounds read low
smiles,measurement,setting,value
C/C=C1\C(=O)CC2C3CCC4=CC(=O)CC[C@]4(C)C3CC[C@]12C (stereo partly specified),normalized growth,[1],0.978
same,normalized growth,[2],0.975
same,normalized growth,[3],1
same,normalized growth,[4],0.996
same,normalized growth,[5],0.974
same,normalized growth,[6],0.924
same,normalized growth,[7],1.01
same,normalized growth,[8],0.938
same,normalized growth,[9],0.774 (active)
same,normalized growth,[10],0.956
same,normalized growth,[11],0.978
same,normalized growth,[12],0.99
same,normalized growth,[13],1.01
same,normalized growth,[14],0.743 (active)
same,normalized growth,[15],0.992
CC12CCC3C(CCC4=CC(=O)CCC43CO)C1CCC2OC(=O)c1ccccc1 (stereo unspecified),normalized growth,[1],0.994
same,normalized growth,[16],1.01
same,normalized growth,"locus YCL061C, strain MRC1, active compounds read low",0.999
same,normalized growth,[17],1.01
same,normalized growth,[18],0.993
same,normalized growth,[19],1
same,normalized growth,[6],1.01
same,normalized growth,[20],0.946
same,normalized growth,"locus YHR087W, strain rtc3, active compounds read low",1.01
same,normalized growth,"locus YJL187C, strain SWE1, active compounds read low",1.02
same,normalized growth,[21],0.996
same,normalized growth,[22],1.02
same,normalized growth,[23],0.978
same,normalized growth,"locus YLR058C, strain SHM2 (second series), active compounds read low",1
same,normalized growth,"locus YLR085C, strain ARP6, active compounds read low",1
same,normalized growth,[24],0.956
same,normalized growth,"locus YML094W, strain GIM5, active compounds read low",1
same,normalized growth,"locus YMR219W, strain ESC1, active compounds read low",1.01
same,normalized growth,[25],0.991
same,normalized growth,[9],1.01
same,normalized growth,"locus YNL298W, strain CLA4 (second series), active compounds read low",1.05
same,normalized growth,[13],1.02
same,normalized growth,"locus YNR030W, strain Alg12, active compounds read low",0.986
same,normalized growth,[15],1.02
same,normalized growth,[26],1.02
same,normalized growth,"locus YPR135W, strain CTF4, active compounds read low",0.923
C[C@]12CCC(=O)C=C1CC[C@@H]1[C@@H]2CC[C@]2(C)C(=O)CC[C@@H]12,normalized growth,[2],1.01
same,normalized growth,[3],0.994
same,normalized growth,[18],0.988
same,normalized growth,[4],0.999
same,normalized growth,[5],0.99
same,normalized growth,[6],0.987
same,normalized growth,[22],0.991
same,normalized growth,[8],0.996
same,normalized growth,[10],0.997
same,normalized growth,[11],0.997
same,normalized growth,[12],1.01
same,normalized growth,[14],0.924
same,normalized growth,[26],0.997
CC[C@H](/C=C/C(C)C1CCC2C3CCC4=CC(=O)CC[C@]4(C)C3CC[C@]12C)C(C)C (stereo partly specified),normalized growth,"locus YBR021W, strain FUR4, active compounds read low",1.01
same,normalized growth,[16],1
same,normalized growth,"locus YCL029C, strain bik1, active compounds read low",1.02
same,normalized growth,"locus YDL035C, strain GPR1, active compounds read low",1.02
same,normalized growth,"locus YDL074C, strain BRE1, active compounds read low",1.02
same,normalized growth,[17],1.01
same,normalized growth,"locus YDL134C, strain PPH21, active compounds read low",1.03
same,normalized growth,"locus YDL185W, strain tfp1, active compounds read low",1.01
same,normalized growth,"locus YDL192W, strain arf1, active compounds read low",1
same,normalized growth,"locus YDR101C, strain arx1, active compounds read low",1.01
same,normalized growth,"locus YDR162C, strain NBP2, active compounds read low",1.03
same,normalized growth,"locus YDR318W, strain mcm21, active compounds read low",1
same,normalized growth,"locus YDR388W, active compounds read low",1.01
same,normalized growth,"locus YDR502C, strain sam2, active compounds read low",1.02
same,normalized growth,[19],1
same,normalized growth,"locus YER110C, active compounds read low",1
same,normalized growth,"locus YER155C, strain BEM2, active compounds read low",1.01
same,normalized growth,"locus YER167W, strain BCK2, active compounds read low",1.02
same,normalized growth,"locus YGL078C, strain dbp3, active compounds read low",1.01
same,normalized growth,"locus YGL086W, strain mad1, active compounds read low",0.997
same,normalized growth,"locus YGL248W, strain PDE1, active compounds read low",1.02
same,normalized growth,[6],1.03
same,normalized growth,"locus YGR135W, strain pre9, active compounds read low",1
same,normalized growth,"locus YGR252W, strain gcn5, active compounds read low",1.01
same,normalized growth,[20],1.01 and 1.1
same,normalized growth,"locus YHR079C, strain IRE1 (second series), active compounds read low",0.991
same,normalized growth,"locus YHR079C, strain IRE1, active compounds read low",1.07
same,normalized growth,"locus YHR094C, strain hxt1, active compounds read low",0.99
same,normalized growth,"locus YHR129C, strain ARP1, active compounds read low",1.01
same,normalized growth,"locus YHR200W, strain rpn10, active compounds read low",1
same,normalized growth,"locus YIL066C, strain RNR3, active compounds read low",1.03
same,normalized growth,"locus YIL073C, strain SPO22, active compounds read low",1.05
same,normalized growth,"locus YIL125W, strain kgd1, active compounds read low",1.01
same,normalized growth,"locus YIR030C, strain dcg1, active compounds read low",1
same,normalized growth,"locus YJL095W, strain BCK1, active compounds read low",1.02 and 1.05
same,normalized growth,"locus YJL134W, strain LCB3, active compounds read low",1.01
same,normalized growth,"locus YJL168C, strain set2, active compounds read low",1
same,normalized growth,"locus YJL187C, strain SWE1 (second series), active compounds read low",1.02
same,normalized growth,[21],1.03
same,normalized growth,"locus YJR066W, strain TOR1, active compounds read low",0.985
same,normalized growth,[22],1.02
same,normalized growth,"locus YKL009W, strain mrt4, active compounds read low",1.04
same,normalized growth,"locus YKL068W, active compounds read low",1.01
same,normalized growth,"locus YKL085W, strain MDH1 (second series), active compounds read low",1.01
same,normalized growth,"locus YKL085W, strain MDH1, active compounds read low",1.01
same,normalized growth,"locus YKL190W, strain CNB1, active compounds read low",1.01
same,normalized growth,"locus YKR001C, strain vps1, active compounds read low",1.02
same,normalized growth,[23],1.07
same,normalized growth,"locus YLR058C, strain SHM2, active compounds read low",1.01
same,normalized growth,"locus YLR102C, strain apc9, active compounds read low",0.999
same,normalized growth,"locus YLR113W, strain HOG1, active compounds read low",1.04
same,normalized growth,[24],1.06
same,normalized growth,"locus YLR268W, strain sec22, active compounds read low",1.02
same,normalized growth,"locus YLR330W, strain CHS5, active compounds read low",1.01
same,normalized growth,"locus YLR342W, strain FKS1 (second series), active compounds read low",0.996
same,normalized growth,"locus YLR371W, strain rom2, active compounds read low",1.02
same,normalized growth,"locus YLR418C, strain cdc73, active compounds read low",1.01
same,normalized growth,"locus YML016C, strain PPZ1, active compounds read low",1
same,normalized growth,"locus YML032C, strain rad52, active compounds read low",1.01
same,normalized growth,"locus YML124C, strain tub3, active compounds read low",1
same,normalized growth,"locus YMR078C, strain ctf18, active compounds read low",1
same,normalized growth,"locus YMR223W, strain ubp8, active compounds read low",1.01
same,normalized growth,[25],1.01
same,normalized growth,[7],1.04
same,normalized growth,"locus YNL067W, strain RPL9B, active compounds read low",1.02
same,normalized growth,[9],1.01
same,normalized growth,"locus YNL183C, strain NPR1, active compounds read low",0.996
same,normalized growth,"locus YNL233W, strain BNI4, active compounds read low",1.02
same,normalized growth,"locus YNL250W, strain rad50, active compounds read low",1
same,normalized growth,"locus YNL271C, strain bni1, active compounds read low",1.01
same,normalized growth,"locus YNL298W, strain CLA4, active compounds read low",1
same,normalized growth,"locus YNL307C, strain MCK1, active compounds read low",1.01
same,normalized growth,[13],1.02
same,normalized growth,"locus YNR052C, strain pop2, active compounds read low",1.01
same,normalized growth,"locus YOL006C, strain TOP1, active compounds read low",1.13
same,normalized growth,"locus YOL012C, strain htz1",1.25
same,normalized growth,"locus YOL147C, strain pex11, active compounds read low",1
same,normalized growth,"locus YOR061W, strain CKA2, active compounds read low",1.01
same,normalized growth,"locus YOR069W, strain VPS5, active compounds read low",1.01
same,normalized growth,"locus YOR136W, strain idh2, active compounds read low",1
same,normalized growth,"locus YOR144C, strain elg1, active compounds read low",0.994
same,normalized growth,"locus YOR184W, strain ser1, active compounds read low",0.999
same,normalized growth,"locus YOR231W, strain MKK1, active compounds read low",1.08
same,normalized growth,"locus YOR316C, strain cot1, active compounds read low",1
same,normalized growth,[15],1.04
same,normalized growth,[26],1.01
same,normalized growth,"locus YPL256C, strain CLN2, active compounds read low",1.03
same,normalized growth,"locus YPR119W, strain clb2, active compounds read low",1
same,normalized growth,"locus YPR141C, strain kar3, active compounds read low",1.01
same,normalized growth,"locus YPR163C, strain tif3, active compounds read low",1.01
same,normalized growth,"locus YPR167C, strain met16, active compounds read low",1.03
same,normalized growth,"strain wtn01, active compounds read low",0.992
CC(=O)[C@H]1CC[C@H]2[C@@H]3CCC4=CC(=O)CC[C@]4(C)[C@H]3CC[C@]12C,normalized growth,[1],0.994
same,normalized growth,[2],0.992
same,normalized growth,[3],1
same,normalized growth,[4],1.01
same,normalized growth,[5],0.973
same,normalized growth,[6],0.998
same,normalized growth,"locus YGR229C, strain SMI1, active compounds read low",1.17 [resistant] (active)
same,normalized growth,[22],0.99
same,normalized growth,[7],0.979
same,normalized growth,[10],0.991
same,normalized growth,[11],0.986
same,normalized growth,[12],0.992
same,normalized growth,[14],1.01
same,normalized growth,[15],0.99
same,normalized growth,[26],0.995
